According to ChEMBL document CHEMBL4513216, “Probing the Open Global Health Chemical Diversity Library for Multistage-Active Starting Points for Next-Generation Antimalarials” (ACS Infect Dis, 2020):
The campaign covered roughly 69,000 compounds. About 8,600 (12%) showed an effect of 50% or more. This is one part of a sample in which strong results are shown more often than they occur.

Tested on: Plasmodium berghei
Assay: Screen against P. berghei liver stage (PbLuc), transformed with Luciferase, at 10uM
Format: functional, HepG2
Settings: tested at 10 uM

Row | SMILES | INHIBITION [%]
1 | O=C([C@H]1C[C@H]2CN(c3ncc(F)cn3)C[C@@H]1O2)N1CCCC1 | 41.2
2 | Cc1ccc(N2CCCC3(COCCN(c4ncccn4)C3)C2)nn1 (centres undefined) | -37.9
3 | COC(=O)CNC(=O)c1nc(-c2ccccc2OC)c2cnccn12 | 54.9
4 | Cc1noc(C)c1-c1cncc(C2CCCN2Cc2nccs2)n1 (centres undefined) | 15.9
5 | O=C(NCc1ccco1)[C@H]1C[C@@H]2CCN(c3ccncn3)C[C@@H]2O1 | 21.7
6 | CC(C)n1ncc2cc(NC(=O)N3CCC(C(N)=O)C3)cnc21 (centres undefined) | 7.08
7 | CSc1ccccc1C(=O)N1C[C@@H]2CC[C@H]1CN(C(=O)C1CCC1)C2 | 9.41
8 | Cc1noc(C)c1CN1C(=O)[C@@H]2CC[C@H]1CN(C(=O)c1cscn1)C2 | 45
9 | O=C(c1cccnc1)N1CCC(Oc2cccc(C(F)(F)F)c2)CC1 | 27.6
10 | CN(Cc1c[nH]nc1-c1ccc(F)cc1F)Cc1nccn1C | 52.2
11 | O=C(O)c1cccc(CN2CCCC(c3ccn[nH]3)C2)c1 (centres undefined) | 21.45
12 | c1ccc(CN2CCN(c3ccc4nncn4n3)CC2)nc1 | 7.67
13 | Cn1cc(C(=O)Nc2cccc(F)c2)ccc1=O | 42.6
14 | CC1(c2ccccc2)CCCN(Cc2nnc(-c3cccnc3)o2)C1 (centres undefined) | 5.91
15 | Cc1cccc(N2CCC3(CCCN(C(=O)Cc4cccnc4)C3)C2)n1 (centres undefined) | 17.5
16 | Cc1ccccc1NC(=O)N1CCN(Cc2noc(C3CC3)n2)CC1 | 58.5
17 | Cc1noc(C)c1CC(=O)N1CCC(c2ccn3nccc3n2)CC1 | -27.8
18 | CCc1ncc2c(n1)CN(Cc1nc3c(F)cccc3[nH]1)CC2 | 52.8
19 | CNc1ccc(CC2CCCN(C(=O)c3cccc(C)n3)C2)nn1 (centres undefined) | 45.6
20 | Cn1cc(NC(=O)Nc2ccc3c(c2)OCO3)cn1 | 24
21 | Cn1ccnc1CN1CCC(Cc2ccccn2)CC1 | 38.2
22 | Clc1ccc(-c2nnc(CNCCn3cccn3)o2)c(Cl)c1 | -38.2
23 | COc1ccsc1C(=O)Nc1cc(CN2CCOCC2)ccc1C | -29.4
24 | CCc1nnc(CNC(=O)CCN2CCN(c3cccc(C)c3)CC2)s1 | 52.1
